Bioassay records (PubChem)
Rows were chosen to be rich in hits. Some 7% of all compounds tested hit in one or more screens of this group.
D3 ag = activates the human D3 dopamine receptor. P35462. actives 0.58% (n = 410,000). max activation, %. D3R DiscoveRx beta-arrestin cells, luminescence, 90 min; in the data active = max activation above about 30%; also: 0% is about no effect
Target sequence (P35462 whole entry, looked up): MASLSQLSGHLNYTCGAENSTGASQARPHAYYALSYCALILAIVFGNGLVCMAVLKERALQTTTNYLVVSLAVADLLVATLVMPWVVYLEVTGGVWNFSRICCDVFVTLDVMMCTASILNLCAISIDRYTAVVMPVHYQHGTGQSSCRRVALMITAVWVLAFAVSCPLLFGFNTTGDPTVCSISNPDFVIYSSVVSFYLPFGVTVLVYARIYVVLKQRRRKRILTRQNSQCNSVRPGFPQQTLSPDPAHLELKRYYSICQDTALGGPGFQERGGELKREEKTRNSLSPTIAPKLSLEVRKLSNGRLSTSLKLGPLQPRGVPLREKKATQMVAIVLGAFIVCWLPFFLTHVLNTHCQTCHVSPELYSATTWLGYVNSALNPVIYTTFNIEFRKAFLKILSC
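Agonist-mode cell screen: cells plated at 1500/well and incubated overnight at 37 °C, then exposed to library compounds for 90 min at 37 °C. Detection reagent was added for 30–60 min at room temperature, and luminescence was read.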
Integrin act MD = integrin-mediated muscular dystrophy alleviation activation | alpha7betagal myoblasts, beta-gal FDG fluorescence, 48 h | Potency, µM (highest dose often 38.3 µM), for inactives: at the top dose activation, usual class: activators | actives 0.064% (n = 350,000) | AID 624291;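 also: potency is read from the fitted curve at half-maximal effect; 100% = response of the positive control SU9516; nearly all actives have a fitted effect of over 60% in size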
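alpha7betagal+/- myoblasts (passage 13, 250/well) treated 48 h at 37C with compounds at 1:260 dilution of DMSO stock. Lysed, then beta-galactosidase activity read as FDG fluorescence (ex 480/em 540) after 30 min, with pre-read for autofluorescence.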
ATXN2 expr inh = inhibitors of ATXN2 expression. AID 1745845. Potency, µM (titrated, usually from 57 µM), for inactives: top-dose activity change, negative = inhibition, actives largely listed as inhibitors. HEK-293 ATXN2-luciferase reporter, luminescence, 24 h. actives 0.72% (n = 360,000); also: potency is read from the fitted curve at half-maximal effect; % is scaled to controls: 0 for no effect and ±100 for the full control effect; nearly all actives have a fitted effect of over 55% in size
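ATXN2-luciferase reporter cells (luciferase flanked by upstream and downstream ATXN2 gene portions) were treated 24 h at 37 °C with compounds at up to 57 uM. SteadyGlo luminescence gave expression; GF-AFC fluorescence gave viability.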
IL-1B inflam inh = blocks inflammasome-driven IL-1 beta release; activity change, % at 57.5 µM; THP-1 LPS/ATP IL-1B secretion, AlphaLISA, 16 h; active compounds read low; actives 4.7% (n = 360,000); in the data active = activity change below about -50%; inconclusive = mostly about -30% to -49%; also: % is scaled to controls: 0 for no effect and ±100 for the full control effect
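THP-1 cells pretreated 1 hr with compounds (up to 57.5 uM final), then stimulated with LPS (250 ng/mL final) plus ATP (1.25 mM final); secreted IL-1B measured by AlphaLISA after 16 hr, decreased signal indicating inhibition.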
DRD3 antagonist = blocks the human D3 dopamine receptor. AID 652054. D3R cells, DiscoveRx beta-arrestin luminescence, antagonist mode; active compounds read low. max response, negative = inhibition, %. actives 2.5% (n = 360,000). P35462; in the data active = max response below about -50%; inconclusive = no clear call, values can overlap the other calls; also: % is scaled to controls: 0 for no effect and ±100 for the full control effect
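Cells expressing the human receptor were seeded at 1500 cells/well, incubated overnight at 37 degrees C in 5% CO2, then exposed to library compounds with dopamine controls for 90 minutes at 37 degrees C before luminescent detection.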
S2 tox = viability counter-screen for ATXN expression inhibitors. S2 cells (HEK-293 line with an ATXN2-luciferase reporter) viability, CellTiter-Fluor protease fluorescence, 24 h. Potency, µM (titrated, usually from 56.7 µM), hits mostly cytotoxic. actives 0.49% (n = 400,000); also: potency is read from the fitted curve at half-maximal effect; nearly all actives have a fitted effect of over 40% in size
Starred values were filed as active, the others as inactive; ! = not confirmed by another sample; [ ] = another dose, or the depositor's remark. Unless noted, calls follow the shape of the dose curve; as a rule, active = well fitted curve in the direction sought with a large enough effect; inconclusive = small, poorly fitted or top-dose-only effect, or another doubt; inactive = no such curve, though single readings can be large; an effect the other way counts as inactive or inconclusive.

How did O=C1CSC(c2ccc(Cl)cc2)N1Nc1nc(N2CCOCC2)nc(N2CCOCC2)n1 (centres undefined) do in these assays?
D3 ag: 3; Integrin act MD: -32%; ATXN2 expr inh: -24%; IL-1B inflam inh: 15; DRD3 antagonist: 0; S2 tox: inconclusive

What do the screens show for `COc1ccc(-c2cc(C(F)(F)F)nc(S(=O)(=O)CCCC(=O)Nc3cccc(O)c3)n2)cc1OC`?
D3 ag: -22; Integrin act MD: -70%; ATXN2 expr inh: -98%; IL-1B inflam inh: -146*; DRD3 antagonist: -53*

What do the screens show for `COc1cc(C(=O)CCN2CCC(c3ccccc3)C2)cc(OC)c1OC` (centres undefined)?
D3 ag: -29; Integrin act MD: -62%; ATXN2 expr inh: 10%; IL-1B inflam inh: -105*; DRD3 antagonist: -25; S2 tox: inactive

Results for COc1ccc(NC(=S)N(CCc2c(C)[nH]c3ccc(C)cc23)Cc2cccs2)cc1 ?
D3 ag: -3; Integrin act MD: -36%; ATXN2 expr inh: -35%; IL-1B inflam inh: -56*; DRD3 antagonist: inconclusive; S2 tox: inconclusive

Results for O=C(Nc1nc2ccccc2n1CCN1CCOCC1)c1ccc(COc2ccccc2Br)o1 ?
D3 ag: 4; Integrin act MD: -64%; ATXN2 expr inh: inconclusive; IL-1B inflam inh: -95*; DRD3 antagonist: 8; S2 tox: inconclusive

Results for C/C(=C\c1ccccc1)CN1CCN(c2ccccc2)CC1 ?
D3 ag: -27; Integrin act MD: -21%; ATXN2 expr inh: -4%; IL-1B inflam inh: -9; DRD3 antagonist: -109*; S2 tox: inactive

Results for Oc1cccc(C(Nc2nccs2)c2ccc3cccnc3c2O)c1 (centres undefined) ?
D3 ag: 11; Integrin act MD: -4%; ATXN2 expr inh: inconclusive; IL-1B inflam inh: -107*; DRD3 antagonist: 14; S2 tox: inactive

Results for COc1cccc(N2CCN(C(=O)C3CCCN(S(=O)(=O)c4cccc5nsnc45)C3)CC2)c1 (centres undefined) ?
D3 ag: 13; ATXN2 expr inh: -12%; S2 tox: inactive

Results for CC(C)CC(N)c1csc(NC(=O)NCCc2ccccc2)n1 (centres undefined) ?
D3 ag: -3; ATXN2 expr inh: -11%; DRD3 antagonist: 24; S2 tox: inactive

What do the screens show for `COc1cccc(CNc2ncnc3sc(C(=O)N4CCOCC4)c(C)c23)c1OC`?
S2 tox: inactive

How did COc1ccccc1C(=O)Nc1ccc(N2CCN(C(C)=O)CC2)cc1 do in these assays?
D3 ag: -2; Integrin act MD: 22%; ATXN2 expr inh: -2%; IL-1B inflam inh: -56*; DRD3 antagonist: 0; S2 tox: inactive

What do the screens show for `CCOC(=O)c1sc2nc(NC(=O)C(C)(C)C)sc2c1C`?
D3 ag: 34*; Integrin act MD: -30%; ATXN2 expr inh: -21%; IL-1B inflam inh: 14; DRD3 antagonist: 33; S2 tox: inconclusive

What do the screens show for `FC(F)(F)c1cnc(NNC(=S)Nc2cccnc2)c(Cl)c1`?
D3 ag: -11; Integrin act MD: 4%; IL-1B inflam inh: 41; DRD3 antagonist: -67*; S2 tox: inactive

What do the screens show for `COc1cc(-c2nnc(COC(=O)c3nn(CC(C)C)c(=O)c4ccccc34)o2)cc(OC)c1OC`?
D3 ag: 56*; Integrin act MD: -7%; ATXN2 expr inh: 7%; IL-1B inflam inh: -2; DRD3 antagonist: 43; S2 tox: inactive

What do the screens show for `COc1ccccc1-c1cc(C(F)(F)F)nc(S(=O)(=O)CCCC(=O)Nc2cc(OC)c(OC)c(OC)c2)n1`?
D3 ag: -13; ATXN2 expr inh: 15%; S2 tox: inactive

What do the screens show for `Cc1cc(=O)[nH]c2nnc(SCC(=O)Nc3ccc(OC(F)(F)F)cc3)n12`?
D3 ag: 47*

What do the screens show for `Cc1cc(C(=O)Nc2cccc(C)c2C)c2c(C)nn(-c3cccc(F)c3)c2n1`?
D3 ag: 18; ATXN2 expr inh: 2%; S2 tox: inactive

What do the screens show for `Cc1cccc(/C=C/C(=O)c2ccc(NC3=NCCCS3)cc2)c1`?
D3 ag: -2; Integrin act MD: -64%; IL-1B inflam inh: -87*; DRD3 antagonist: -57*; S2 tox: 10µM*

How did COc1ccccc1NS(=O)(=O)c1cc(C(=O)N2CCCC2)ccc1C do in these assays?
D3 ag: -2; Integrin act MD: 0%; IL-1B inflam inh: 3; DRD3 antagonist: -2; S2 tox: inactive

What do the screens show for `O=C(NCC(c1ccco1)N1CCCCC1)c1cccs1` (centres undefined)?
D3 ag: -5; Integrin act MD: -3%; ATXN2 expr inh: -6%; IL-1B inflam inh: 17; DRD3 antagonist: 5; S2 tox: inactive

What do the screens show for `COc1ccc(N(CC(=O)Nc2nc3ccc(C)cc3s2)S(=O)(=O)c2c(C)nn(C)c2C)cc1`?
D3 ag: -11; Integrin act MD: 20%; ATXN2 expr inh: inconclusive; IL-1B inflam inh: 9; DRD3 antagonist: -13; S2 tox: inconclusive

What do the screens show for `c1ccc(Cc2nnc(N3CCCCC3)c3ccccc23)cc1`?
D3 ag: -3; Integrin act MD: 16%; ATXN2 expr inh: -20%; IL-1B inflam inh: -86*; DRD3 antagonist: 2; S2 tox: inactive

How did C#Cc1ccc([C@H]2C=C(C(=O)Nc3ccccc3)O[C@@H](OCc3ccc(CO)cc3)C2)cc1 do in these assays?
D3 ag: 11; Integrin act MD: -5%; ATXN2 expr inh: -21%; IL-1B inflam inh: -57*; DRD3 antagonist: -6; S2 tox: inactive

What do the screens show for `Cc1ccccc1SCC(=O)Nc1cc(S(=O)(=O)N2CCOCC2)ccc1N1CCOCC1`?
D3 ag: -13; Integrin act MD: 6%; ATXN2 expr inh: 0%; IL-1B inflam inh: -29; DRD3 antagonist: -8; S2 tox: inactive

Results for COc1cccc(C(=O)Nc2ccccc2NC(=O)c2cccc(OC)c2)c1 ?
D3 ag: -5; Integrin act MD: 7%; ATXN2 expr inh: -19%; IL-1B inflam inh: -12; DRD3 antagonist: -9; S2 tox: inactive
